# Data from PubChem BioAssay (Tox21).
# Where “and” joins values, the source holds several entries; their conditions need not be identical. Equal entries are not always repeated. A number with no mark means an inactive call. Entries that show only a call come without a potency. Calls of active or inactive are those of the source. Unless noted, calls come from the whole dose curve; as a rule, active = well fitted curve in the direction sought with a large enough effect in the repeat runs; inconclusive = weak or mixed curves; inactive = no such curve, though single readings can be large; an effect the other way counts as inactive or inconclusive.
# Biological target: Estrogen receptor (Homo sapiens) (UniProt P03372)
# Sequence (P03372 whole entry, looked up): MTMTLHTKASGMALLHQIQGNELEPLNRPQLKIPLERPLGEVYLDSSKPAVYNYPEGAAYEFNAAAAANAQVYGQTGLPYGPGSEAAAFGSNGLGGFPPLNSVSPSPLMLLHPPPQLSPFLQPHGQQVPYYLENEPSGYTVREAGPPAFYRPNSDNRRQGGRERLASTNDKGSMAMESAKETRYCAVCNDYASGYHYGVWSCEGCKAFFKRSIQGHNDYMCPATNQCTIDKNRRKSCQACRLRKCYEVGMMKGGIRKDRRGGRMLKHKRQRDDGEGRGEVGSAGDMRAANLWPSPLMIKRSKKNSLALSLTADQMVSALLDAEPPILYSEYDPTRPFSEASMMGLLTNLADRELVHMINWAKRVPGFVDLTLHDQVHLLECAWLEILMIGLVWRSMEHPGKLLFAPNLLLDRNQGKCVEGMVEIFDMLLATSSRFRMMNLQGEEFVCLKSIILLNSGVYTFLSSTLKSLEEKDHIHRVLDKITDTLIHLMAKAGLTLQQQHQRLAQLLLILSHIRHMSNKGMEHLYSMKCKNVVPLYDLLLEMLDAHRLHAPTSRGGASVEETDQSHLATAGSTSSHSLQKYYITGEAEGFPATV
# Experiment: qHTS assay to identify small molecule agonists of the estrogen receptor alpha (ER-alpha) signaling pathway (AID 743075; calls by dose curve;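 note: HEK293 GripTite cells with ER-alpha and UAS-driven beta-lactamase reporter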)
# Conditions: HEK293 ER-alpha-UAS-bla, beta-lactamase FRET ratio, 18 h; series mostly up to 70.1 µM; activation: at the top concentration
# Potency is the fitted concentration of half-maximal effect.
SMILES,Potency,activation [%]
CCCCCCOC(C)=O,inactive,–
O=S(=O)(O)c1cc(S(=O)(=O)O)c2c(N=Nc3ccccc3)c(O)ccc2c1,inactive,–
CC1=CC[C@H]2C[C@@H]1C2(C)C,inactive,–
COC(=O)c1ccc(C(=O)OC)cc1,inactive,–
O=[N+]([O-])C(CO)(CO)CO,inactive,–
CC(C)(C)C1CCC(O)CC1 (configuration not stated),inactive,–
O=C(c1ccc(O)cc1)c1ccc(O)cc1O,11.1 µM [inconclusive] (active) and 21.9 µM [inconclusive] (active),–
O=C1CCCCC1,inactive,–
CCOC(=O)[C@H](CCc1ccccc1)N[C@@H](C)C(=O)N1Cc2ccccc2C[C@H]1C(=O)O,inactive,–
CC#C[C@]1(O)CC[C@H]2[C@@H]3CCC4=CC(=O)CCC4=C3[C@@H](c3ccc(N(C)C)cc3)C[C@@]21C,inactive,–
C=C(C)C(=O)OCCC[Si](OC)(OC)OC,inactive,–
CCCCOCCOCCOC(=O)CCCCC(=O)OCCOCCOCCCC,–,-1.87
O=C(Cl)c1c(Cl)c(Cl)c(C(=O)Cl)c(Cl)c1Cl,inactive,–
O=[N+]([O-])c1cccc(Cl)c1,inactive,–
CC1COc2ccccc2N1C(=O)C(Cl)Cl (configuration not stated),24.5 µM [inconclusive] (active),–
CCC(=O)O,inactive,–
O=[N+]([O-])c1cc(N(CCO)CCO)ccc1NCCO,inactive,–
O=S(=O)(Oc1ccc(Cl)cc1Cl)c1ccccc1,7.9 µM [activator] (active) and 55 µM [activator] (active),–
CCCCC/C=C\C/C=C\CCCCCCCC(=O)OC,inactive,–
CCOC(=O)/C=C\C(=O)OCC,inactive,–

# Biological target: Estrogen receptor (Homo sapiens) (UniProt P03372)
# Experiment: qHTS assay to identify small molecule agonists of the estrogen receptor alpha (ER-alpha) signaling pathway using the BG1 cell line (AID 743079); note: nearly all actives have a fitted effect of over 20% in size
# Conditions: BG1Luc4E2 cells, ERE-luciferase agonist, 22 h; series mostly up to 70.3 µM; activation: at the top concentration
SMILES,Potency,activation
CCCCCCOC(C)=O,inactive,–
O=S(=O)(O)c1cc(S(=O)(=O)O)c2c(N=Nc3ccccc3)c(O)ccc2c1,–,1.77% [at 95 µM]
CC1=CC[C@H]2C[C@@H]1C2(C)C,inactive,–
COC(=O)c1ccc(C(=O)OC)cc1,–,-0.235%
O=[N+]([O-])C(CO)(CO)CO,inactive,–
CC(C)(C)C1CCC(O)CC1 (configuration not stated),inactive,–
O=C(c1ccc(O)cc1)c1ccc(O)cc1O,5.5 µM (active) and 9.69 µM (active),–
O=C1CCCCC1,–,15.7%
CCOC(=O)[C@H](CCc1ccccc1)N[C@@H](C)C(=O)N1Cc2ccccc2C[C@H]1C(=O)O,inactive,–
C=C(C)C(=O)OCCC[Si](OC)(OC)OC,inactive,–
CCCCOCCOCCOC(=O)CCCCC(=O)OCCOCCOCCCC,inactive,–
O=C(Cl)c1c(Cl)c(Cl)c(C(=O)Cl)c(Cl)c1Cl,inactive,–
O=[N+]([O-])c1cccc(Cl)c1,inactive,–
CC1COc2ccccc2N1C(=O)C(Cl)Cl (configuration not stated),inactive,–
CCC(=O)O,inactive,–
O=[N+]([O-])c1cc(N(CCO)CCO)ccc1NCCO,inactive,–
O=S(=O)(Oc1ccc(Cl)cc1Cl)c1ccccc1,19.7 µM (active) and 30.6 µM (active),–
CCCCC/C=C\C/C=C\CCCCCCCC(=O)OC,inactive,–
CCOC(=O)/C=C\C(=O)OCC,inactive,–

# Tested on: not listed separately
# Experiment: qHTS assay to identify small molecule antagonists of the estrogen receptor alpha (ER-alpha) signaling pathway using the BG1 cell line (AID 743080; calls by dose curve;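 note: BG1 cells stimulated with 17beta-estradiol alongside compound; nearly all actives have a fitted effect of over 25% in size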)
# Conditions: BG1Luc4E2 ERE-luciferase antagonist mode, luminescence; series mostly up to 70.3 µM; activity change, negative = inhibition: at the top concentration
# Outline: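 BG1-Luc-4E2 cells (endogenous full-length ER-alpha, 4xERE luciferase) hormone-starved 5 days in charcoal-stripped FBS, plated 4,000/well for 24 h, then compound plus 17beta-estradiol for 21.5 h at 37 C; ONE-Glo luminescence read.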
SMILES,Potency,"activity change, negative = inhibition [%]"
CCCCCCOC(C)=O,inactive,–
O=S(=O)(O)c1cc(S(=O)(=O)O)c2c(N=Nc3ccccc3)c(O)ccc2c1,inactive,–
CC1=CC[C@H]2C[C@@H]1C2(C)C,inactive,–
COC(=O)c1ccc(C(=O)OC)cc1,inactive,–
O=[N+]([O-])C(CO)(CO)CO,inactive,–
CC(C)(C)C1CCC(O)CC1 (configuration not stated),inactive,–
O=C(c1ccc(O)cc1)c1ccc(O)cc1O,inactive,–
O=C1CCCCC1,inactive,–
CCOC(=O)[C@H](CCc1ccccc1)N[C@@H](C)C(=O)N1Cc2ccccc2C[C@H]1C(=O)O,inactive,–
CC#C[C@]1(O)CC[C@H]2[C@@H]3CCC4=CC(=O)CCC4=C3[C@@H](c3ccc(N(C)C)cc3)C[C@@]21C,16.8 µM (active) and 68.6 µM (active),–
C=C(C)C(=O)OCCC[Si](OC)(OC)OC,inactive,–
CCCCOCCOCCOC(=O)CCCCC(=O)OCCOCCOCCCC,inactive,–
O=C(Cl)c1c(Cl)c(Cl)c(C(=O)Cl)c(Cl)c1Cl,inactive,–
O=[N+]([O-])c1cccc(Cl)c1,inactive,–
Cc1cc(O)c2c(c1)C(=O)c1cc(O)cc(O)c1C2=O,–,-14.8
CC1COc2ccccc2N1C(=O)C(Cl)Cl (configuration not stated),30.6 µM (active) and 68.5 µM (active),–
CCC(=O)O,inactive,–
CCCCC/C=C\C/C=C\CCCCCCCC(=O)OC,inactive,–
CCOC(=O)/C=C\C(=O)OCC,inactive,–

# Tested on: not listed separately
# Experiment: qHTS assay to identify small molecule antagonists of the estrogen receptor alpha (ER-alpha) signaling pathway using the BG1 cell line - cell viability counter screen (AID 743081);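 note: compound given together with 17beta-estradiol as the ER stimulus; nearly all actives have a fitted effect of over 45% in size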
# Conditions: BG1Luc4E2 viability, CellTiter-Fluor, 22 h; series mostly up to 70.3 µM; activity change, negative = cytotoxicity: at the top concentration
SMILES,Potency,"activity change, negative = cytotoxicity [%]"
CCCCCCOC(C)=O,inactive,–
CC(=O)[C@@]1(O)CC[C@H]2[C@@H]3CCC4=CC(=O)CC[C@]4(C)[C@H]3CC[C@@]21C,inactive,–
O=S(=O)(O)c1cc(S(=O)(=O)O)c2c(N=Nc3ccccc3)c(O)ccc2c1,27.4 µM (active) and 30.6 µM (active),–
Clc1ccc(Cl)c(Cl)c1Cl,inactive,–
COC(=O)Nc1nc2ccc(Sc3ccccc3)cc2[nH]1,inactive,–
CN(C)c1cccc(O)c1,inactive,–
CC1=CC[C@H]2C[C@@H]1C2(C)C,inactive,–
COC(=O)c1ccc(C(=O)OC)cc1,inactive,–
O=[N+]([O-])C(CO)(CO)CO,inactive,–
CC(C)(C)C1CCC(O)CC1 (configuration not stated),inactive,–
O=C(c1ccc(O)cc1)c1ccc(O)cc1O,inactive,–
c1ccc2[nH]cnc2c1,inactive,–
O=C1CCCCC1,inactive,–
CCCCCCCCCCC=CC1CC(=O)OC1=O (configuration not stated),inactive,–
C=C1CC[C@H](O)CC1=C/C=C1\CCC[C@]2(C)[C@@H]([C@H](C)/C=C/[C@H](C)C(C)C)CC[C@@H]12,inactive,–
CCOC(=O)[C@H](CCc1ccccc1)N[C@@H](C)C(=O)N1Cc2ccccc2C[C@H]1C(=O)O,inactive,–
CC#C[C@]1(O)CC[C@H]2[C@@H]3CCC4=CC(=O)CCC4=C3[C@@H](c3ccc(N(C)C)cc3)C[C@@]21C,inactive,–
C=C(C)C(=O)OCCC[Si](OC)(OC)OC,inactive,–
CCCCOCCOCCOC(=O)CCCCC(=O)OCCOCCOCCCC,inactive,–
CCCCCCCCCCCCN,inactive,–

SMILES,Potency,"activity change, negative = cytotoxicity [%]"
CCCCC(CC)COC(C)=O (configuration not stated),inactive,–
O=C(Cl)c1c(Cl)c(Cl)c(C(=O)Cl)c(Cl)c1Cl,inactive,–
O=C(Oc1ccccc1)c1ccc(O)cc1,inactive,–
O=[N+]([O-])c1cccc(Cl)c1,inactive,–
O=c1c(-c2ccc(O)cc2)coc2cc(O)ccc12,–,-6.18
Cc1cc(NS(=O)(=O)c2ccc(N)cc2)no1,inactive,–
Cc1cc(O)cc(C)c1Cl,inactive,–
Cc1cc(O)c2c(c1)C(=O)c1cc(O)cc(O)c1C2=O,29.9 µM (active) and 24.3 µM (active),–
CC1COc2ccccc2N1C(=O)C(Cl)Cl (configuration not stated),–,-18
CCC(=O)O,inactive,–
CC(=O)CCc1ccccc1,inactive,–
O=[N+]([O-])c1cc(N(CCO)CCO)ccc1NCCO,48.5 µM (active),–
O=S(=O)(Oc1ccc(Cl)cc1Cl)c1ccccc1,inactive,–
Cc1ccc(N)c(S(=O)(=O)O)c1,inactive,–
NC(=O)NNc1ccccc1,inactive,–
CCCCC/C=C\C/C=C\CCCCCCCC(=O)OC,inactive,–
CCOC(=O)/C=C\C(=O)OCC,inactive,–
CC1=C(CC(=O)O)c2cc(F)ccc2/C1=C\c1ccc(S(C)=O)cc1 (configuration not stated),inactive,–
CC(C)NCC(O)COc1cccc2ccccc12 (configuration not stated),inactive,–
